# Measured values: PubChem BioAssay AID504832 (National Center for Advancing Translational Sciences (NCATS), 2011)
# Among all 310,000 compounds or so, about 18,000 (5.8%) were called active. Another 22% or so got no clear call; they are omitted. The sample holds actives, similar compounds and a random draw of the others, so the mix is not that of the screen. Values without a mark were called inactive. Calls come from the whole dose curve; as a rule, active = well fitted inhibition curve with a large enough effect; inconclusive = small, poorly fitted or top-dose-only effect, or another doubt; inactive = no such curve, though single readings can be large or run the other way.
# Test: Primary qHTS for delayed death inhibitors of the malarial parasite plastid, 48 hour incubation
# Details: P. falciparum luciferase growth in erythrocytes; series mostly up to 28.7 µM; activity change, negative = inhibition: at the top concentration
# Method in brief: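 Parasite viability was followed by luminescence of a genomically integrated firefly luciferase. Cultures held 0.1% parasitemia at 2% hematocrit (final), incubated under 5% CO2 at 37 C.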
# % is set by controls: 0 for no effect and ±100 for the full control effect; potency is the fitted concentration of half-maximal effect.
Compound,"activity change, negative = inhibition",Potency
O=C(C[n+]1cc(Br)cc2ccccc21)c1ccc(F)cc1,–,11.7 µM (active)
COc1cccc(CN(C)CC(=O)NCc2ccccc2Cl)c1OC,-4.79%,–
COc1cc(OC)c(C(=O)NCc2ccc3c(c2)OCO3)cc1OC,0.912%,–
Cc1cc(OCCCN2CCN(Cc3ccccc3)CC2)ccc1[N+](=O)[O-],7.77%,–
COc1ccc2c(c1)c1nc3n(c(=O)c1n2CC(=O)Nc1ccccc1)CCS3,29.3%,–
O=C(NCC1CCCO1)c1cc(-c2ccccc2)nc2ccccc12 (centres undefined),-16.3%,–
COc1ccc2cc(C(=O)C3CCCN(C(=O)c4sc(C)nc4C)C3)ccc2c1 (centres undefined),-15.4%,–
Cc1ccc(S(=O)(=O)N2CCOCC2)cc1C(=O)NCc1ccc(F)cc1,-22.9%,–
CCCC(=O)N(CCN1CCOCC1)c1nc2ccc(OCC)cc2s1,15.6%,–
CC(=O)Nc1ccc(CN2CCC(Oc3ccc(C(=O)N4CCCC4)cc3)CC2)cc1,50.1%,–
CC(=O)c1c(C)[nH]c(C(=O)OCC(=O)Nc2c(C)n(C)n(-c3ccccc3)c2=O)c1C,2.3%,–
O=C(NCc1ccccc1)C1=C[C@H](C2CC2)C[C@H](OCc2ccc(CO)cc2)O1,-0.787%,–
Cc1cc(=O)n2nc(N3CCC(C(=O)Nc4c(F)c(F)c(F)c(F)c4F)CC3)sc2n1,-2.44%,–
O=c1c2ccccc2oc2nc(C3CCCCC3)n(Cc3ccco3)c(=O)c12,–,13.1 µM (active)
CC(Sc1nnc(CNC(=O)c2ccccc2F)n1C)C(=O)Nc1nccs1 (centres undefined),5.18%,–
O=C(NCc1ccco1)/C(=C/c1ccco1)NC(=O)c1ccccc1,-2.37%,–
COc1cccc(NC(=O)N2C3CCCC2CC(NC(C)=O)C3)c1 (centres undefined),5.95%,–
Cc1ccc(S(=O)(=O)N(C)CC(=O)NC2CCCC2)cc1,-26.8%,–
CCOc1ccc(N(CC(=O)NCC2CCCO2)S(=O)(=O)c2ccc(C)cc2)cc1 (centres undefined),19.1%,–
O=C(Nc1ccc(C(F)(F)F)cc1)c1cccc(-n2cnnn2)c1,–,10.4 µM (active)
Cc1ccc(S(=O)(=O)N2CCCCC2)cc1NC(=O)c1cccnc1,-15.5%,–
Cc1coc2c1c(C)cc1oc(=O)c(CC(=O)NCC(=O)N[C@H](C(=O)O)C(C)C)c(C)c12,-9.45% [at 0.00184 µM],–
Cc1ccc(NC(=O)CSc2nnc(CNC(=O)c3ccccc3F)o2)cc1Cl,32%,–
Cc1ccc(-c2nn(-c3ccccc3)cc2C(=O)NC2CCC(O)CC2)cc1 (centres undefined),16.7%,–
CCOC(=O)C1CCN(C(=O)C2CCN(S(=O)(=O)c3c(C)noc3C)CC2)CC1,-3.05%,–
COc1ccc(CCNC(=O)Cn2c(=O)n(CC3CCCO3)c(=O)c3ccccc32)cc1OC (centres undefined),-10.1%,–
CCOc1ccc2nc(N(CCCN(C)C)C(=O)c3ccc(C(=O)c4ccccc4)cc3)sc2c1,–,10.4 µM (active)

Compound,"activity change, negative = inhibition",Potency
C/C(=N\NC(N)=S)c1ccncc1,–,3.29 µM (active)
COc1ccc(C(=O)Oc2cc(/C=N/NS(=O)(=O)c3ccc(C)cc3)ccc2OC)cc1,-2.4%,–
COc1ccccc1CNC(=O)C1CCN(C(=O)[C@@H]2Cc3ccccc3CN2)CC1,18.3%,–
CC1Cc2ccccc2N1S(=O)(=O)c1cccc(C(=O)NCC(c2ccco2)N2CCCC2)c1 (centres undefined),–,11.7 µM (active)
Nc1nc(SCC(=O)Nc2ccc(Cl)c([N+](=O)[O-])c2)n[nH]1,-18.9%,–
COC(=O)C1=C(C)Nc2ncnn2C1c1cccnc1 (centres undefined),7.48%,–
O=C(NNC(=O)c1cc(S(=O)(=O)N2CCCCC2)ccc1Cl)c1ccccc1O,-15.4%,–
COC(=O)c1cccc(N(C(=O)CNC(=O)c2cccs2)C(C(=O)NCC2CCCO2)c2ccc(OC)c(OC)c2)c1 (centres undefined),-17.6%,–
Cc1ccccc1NC(=O)Cc1nc(COC(=O)c2ccc(C(F)(F)F)cc2)cs1,2.1%,–
CC(C)(C)c1ccc(Cn2nnc3c(=O)[nH]c(C4CCCN(C(=O)c5ccco5)C4)nc32)cc1 (centres undefined),–,0.828 µM (active)
COc1ccc(CNC(=O)COC(=O)c2c(C)nn(-c3ccccc3)c2C)cc1OC,-4.91%,–
CCCCCn1c(=O)[nH]c2cc(C(=O)NCCCN3CCCCC3C)ccc2c1=O (centres undefined),–,9.28 µM (active)
O=C(Cc1ccccc1)Nc1cccc(NC(=O)c2ccccc2)c1,312%,–
Cc1ccc(NC(=O)[C@H](Cc2ccccc2)NC(=O)C2CCNCC2)cc1,17.4%,–
CCOC(=O)C1(Cc2ccccc2C)CCCN(C(=O)CN2C(=O)CSC2=O)C1 (centres undefined),18%,–
CN1CCC[C@@H]1CCO[C@](C)(c1ccccc1)c1ccc(Cl)cc1,–,12 µM (active)
O=C(COC(=O)CNC(=O)C1CCCCC1)Nc1cccc(F)c1,-20%,–
O=C(NCCCN1CCCC1=O)c1cccc(S(=O)(=O)NCc2ccccc2)c1,2.77%,–
CC(C)c1nnc(NC(=O)COC(=O)/C=C/c2ccc([N+](=O)[O-])cc2)s1,18.6%,–
CCOC(=O)CSc1nnc(NC(=O)C2CC(=O)N(c3ccc(F)cc3)C2)s1 (centres undefined),-26.5%,–
O=C(CN1C(=O)CCC1=O)Nc1ccc(S(=O)(=O)N2CCOCC2)cc1,-3.85%,–
Cc1ccc(NC2CCCN(C(=O)CCc3cn[nH]c3)C2)cc1C (centres undefined),-0.298%,–
CCOC(=O)C1CCN(C(=O)CN2C(=O)c3cccnc3Oc3ccc(C)cc32)CC1,-12.4%,–
CCCOc1ccc(/C=N/NC(=O)C2CC2)c(OCCC)c1,–,11.7 µM (active)
O=C(OCC(=O)N1CCCCCC1)c1cnc(Cl)c(Cl)c1,-3.82%,–
C=CCCN(Cc1ccccc1)S(=O)(=O)c1ccccc1Br,1.07%,–
CC(=O)Nc1ccc(/C=C/C(=O)c2ccccc2)cc1,48.1%,–
